Source: PubChem BioAssay AID1347142 (National Center for Advancing Translational Sciences (NCATS), 2019)
Inconclusive results are not listed. Active and inactive are the calls of the source. Calls come from the whole dose curve; as a rule, active = well fitted inhibition curve with a large enough effect; inconclusive = small, poorly fitted or top-dose-only effect; inactive = no such curve, though single readings can be large or run the other way.
Note: nearly all actives have a fitted effect of over 80% in size.
Potency is the fitted concentration of half-maximal effect.
Throughout, for activity change, negative = inhibition: 0% is about no effect.

The molecules below were run against N-terminal Xaa-Pro-Lys N-methyltransferase 1 (Homo sapiens) (UniProt Q9BV86) (assay: qHTS Assay for Inhibitors of N-terminal methyltransferase 1 (NTMT1): ThioGlo3 Assay Confirmatory Screen, Round 1.). Details: NTMT1 SAHH-coupled ThioGlo3 fluorescence, 30 min; series mostly up to 56.8 µM; activity change, negative = inhibition: at the top concentration.
Chain of N-terminal Xaa-Pro-Lys N-methyltransferase 1 (Homo sapiens) (Q9BV86 whole entry, looked up): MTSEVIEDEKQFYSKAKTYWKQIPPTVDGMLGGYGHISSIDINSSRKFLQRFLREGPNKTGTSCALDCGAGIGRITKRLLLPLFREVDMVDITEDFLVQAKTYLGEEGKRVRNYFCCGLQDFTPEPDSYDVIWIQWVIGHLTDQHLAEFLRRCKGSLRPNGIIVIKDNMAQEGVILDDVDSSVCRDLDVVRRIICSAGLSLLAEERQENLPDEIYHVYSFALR
Text: Assay Submitter (PI): Rong Huang Ph.D, Purdue University, West Lafayette, IN 47907 The N-terminal methytransferase 1 is the first methyltransferase that methylates protein alpha-N-amines and plays an important role in regulating cell mitosis, chromatin interactions and DNA repair. It is observed to be over-expressed in various cancer patient tissues like malignant melanoma and colorectal cancer tissues. Knockdown of NTMT1 in cancer cells causes cell mitotic defects and enhances sensitivity to DNA damaging chemotherapeutics. […] These critical cellular processes in which NTMT1 is implicated, coupled with emerging links to cellular dysfunction, strengthen the inference that NTMT1 is a compelling novel anticancer target. Progress have been made in understanding the molecular properties of NTMT1 and the biological consequences of protein alpha-N-terminal methylation, but there are no specific small molecule probes available for NTMT1 to fully characterize its MTase activity. To address this unmet need, a panel of assay is created and established to enable quantitative high-throughput screening (qHTS) for novel, potent, and selective small molecule NTMT1 inhibitors. Two orthogonal qHTS that use different reagents (ThioGlo vs. MTaseGlo) are developed for primary robotic screening against the NCATS chemical library of more than 400,000 small molecules. Identified inhibitors are reacquired, validated, and further characterized. […] Early Translation Branch (ETB) National Center for Advancing Translational Sciences (NCATS) National Institute of Health (NIH)
Materials: NTMT1 enzyme, substrate SPKRIA, control peptide RCC1-6 is provided by the Huang laboratory. ThioGlo3 Assay: In brief, 125nM NTMT1 enzyme was dispensed into a 1536-well assay plate with Aurora Discovery BioRAPTR Flying Reagent Dispenser (FRD, Beckton-Dickenson). Compounds (at various concentration) or 1uM RCC1-6 (SPKRIA) control were transferred to the assay plate using the Kalypsys 1536-pintool apparatus. After 1 min of room temperature incubation, 1uL of substrate (100uM SAM, 10uM SAHH, 15uM ThioGlo3) was added to the wells bringing the final assay volume to 4uL. Initial (background) fluorescence readout (EX: 340nm, EM: 450nm) was then detected using the PerkinElmer ViewLux microplate imager and a final fluorescence readout was taken after 30 min of room temperature incubation. The data was normalized to the background fluorescence.
With `Nc1nc2c(ncn2[C@@H]2O[C@H](CO)[C@@H](O)[C@H]2O)c(=O)[nH]1` the “activity change, negative = inhibition” value was 10.9% (inactive).
In the case of `COc1cc2nc(N3CCN(C)CC3)nc(NCCCN(C)C)c2cc1OC`, the Potency was 27.1 µM (active).
In the case of `COc1cc2nc(NCCN(C)C)nc(NC3CC3)c2cc1OC`, the Potency was 27.1 µM (active).
For `COc1cc2c(NC3CCN(C(C)C)CC3)nc(N3CCCN(CC4CCCCC4)CC3)nc2cc1OCCCN1CCCCC1`, the Potency was 24.1 µM (active).
In the case of `COc1cc2c(NC3CCN(C(C)C)CC3)nc(N3CCCN(C4CCCCC4)CC3)nc2cc1OCCCN1CCCCC1`, the Potency was 24.1 µM (active).
With `Nc1ncnc2c1ncn2[C@@H]1O[C@H](C(=O)NC2CC2)[C@@H](O)[C@H]1O` the “activity change, negative = inhibition” value was 2.31% (inactive).
In the case of `COc1cc2nc(N3CCCCC3)nc(NC3CC3)c2cc1OC`, the Potency was 24.1 µM (active).
For `COc1cc2c(NC3CCN(C)CC3)nc(N3CCCN(C)CC3)nc2cc1OCc1ccccc1`, the Potency was 19.2 µM (active).
`CNc1ncnc2c1ncn2[C@@H]1O[C@H](CO)[C@@H](O)[C@H]1O` was tested, and the “activity change, negative = inhibition” value was 10.2% (inactive).
For `COc1cc2nc(N(C)C)nc(NC3CC3)c2cc1OC`, the “activity change, negative = inhibition” value was -25.2% (inactive).
`Nc1nc(F)nc2c1ncn2[C@@H]1O[C@H](CO)[C@@H](O)[C@@H]1O` was tested, and the Potency was “inactive”.
With `Nc1ncnc2c1ncn2[C@H]1O[C@@H](CO)[C@@H](O)[C@H]1N` the “activity change, negative = inhibition” value was -7.61% (inactive).
`Nc1nc(Cl)nc2c1ncn2[C@@H]1O[C@H](COP(=O)(O)OP(=O)(O)OP(=O)(O)O)[C@@H](O)[C@H]1O` was tested, and the “activity change, negative = inhibition” value was -20.5% (inactive).
With `O=c1[nH]cnc2c1ncn2[C@@H]1O[C@H](CO)[C@@H](O)[C@H]1O` the Potency was “inactive”.
For `COc1cc2nc(N3CCN(C)CC3)nc(N3CCN(C(C)=O)CC3)c2cc1OC`, the Potency was 21.5 µM (active).
`CNC(=O)c1cnn(-c2nc(N)c3ncn([C@@H]4O[C@H](CO)[C@@H](O)[C@H]4O)c3n2)c1` was tested, and the “activity change, negative = inhibition” value was -22.6% (inactive).
For `COc1cc2c(NC3CCN(C4CCCCC4)CC3)nc(N3CCCCCC3)nc2cc1OCCOCCN(C)C`, the Potency was 24.1 µM (active).
`COc1cc2c(NC3CCN(C)CC3)nc(N3CCCN(C)CC3)nc2cc1OCCCCN(C)C` was tested, and the Potency was 24.1 µM (active).
For `COc1cc2c(NC3CCN(C(C)C)CC3)nc(N3CCCN(C(C)C)CC3)nc2cc1OCCCN1CCCCC1`, the Potency was 24.1 µM (active).
In the case of `CCN1CCCN(c2nc(NC3CCN(C(C)C)CC3)c3cc(OC)c(OCCCN4CCCC4)cc3n2)CC1`, the Potency was 24.1 µM (active).
In the case of `[N-]=[N+]=Nc1nc2c(N)ncnc2n1C1OC(CO)C(O)C1O` (stereo not given), the Potency was 21.5 µM (active).
For `CCNc1nc(N2CCCN(C)CC2)nc2cc(OC)c(OC)cc12`, the Potency was 34.1 µM (active).
`COc1cc2nc(N3CCCN(C)CC3)nc(NC3CCN(C)CC3)c2cc1OC` was tested, and the Potency was 21.5 µM (active).
With `NCCNC(=O)Cc1ccc(NC(=O)Cc2ccc(Nc3ncnc4c3ncn4[C@@H]3O[C@H](CO)[C@@H](O)[C@H]3O)cc2)cc1` the “activity change, negative = inhibition” value was -1.16% (inactive).
For `COc1cc2c(NC3CCN(C(C)C)CC3)nc(N3CCCN(C)CC3)nc2cc1OCCCN1CCCCC1`, the Potency was 24.1 µM (active).
In the case of `Cc1ccccc1CNc1ncnc2c1ncn2[C@@H]1O[C@H](CO)[C@@H](O)[C@H]1O`, the Potency was 27.1 µM (active).
In the case of `CNC(=O)[C@H]1O[C@H](n2cnc3c(NCc4cccc(I)c4)ncnc32)[C@@H](O)[C@@H]1O`, the “activity change, negative = inhibition” value was 11.8% (inactive).
For `CSc1nc(N)c2ncn([C@@H]3O[C@H](COP(=O)(O)OP(=O)(O)O)C(O)[C@H]3O)c2n1` (stereo not given in full), the “activity change, negative = inhibition” value was -17.9% (inactive).
In the case of `CCN(CC)c1nc(NC2CCN(C)CC2)c2cc(OC)c(OC)cc2n1`, the Potency was 27.1 µM (active).
For `COc1cc2c(NC3CCN(C(C)C)CC3)nc(N3CCCN(C4CCCCC4)CC3)nc2cc1OCCCN1CCCC1`, the Potency was 24.1 µM (active).
With `COc1cc2c(NC3CCN(C(C)C)CC3)nc(N3CCCCC3)nc2cc1OCCCN1CCCCC1` the Potency was 21.5 µM (active).
`O=C(Nc1ncnc2c1ncn2[C@@H]1O[C@@H]2COP(=O)(O)O[C@H]2[C@H]1O)c1ccccc1` was tested, and the “activity change, negative = inhibition” value was 20.2% (inactive).
For `Nc1ncnc2c1ncn2[C@H]1C[C@H](O)[C@@H](CO)O1`, the “activity change, negative = inhibition” value was -5.23% (inactive).
For `COc1cc2c(NC3CCN(C)CC3)nc(N3CCCN(C)CC3)nc2cc1OCCCCN`, the Potency was 21.5 µM (active).
With `COc1cc2c(NC3CCN(C)CC3)nc(N3CCCN(C)CC3)nc2cc1OCCCC(C)C` the Potency was 24.1 µM (active).
`COc1cc2c(NC3CCN(C)CC3)nc(N3CCCCC3)nc2cc1OCCOCCN1CCCC1` was tested, and the Potency was 27.1 µM (active).
`COc1cc2c(NC3CCN(CC4CCCCC4)CC3)nc(N3CCCCCC3)nc2cc1OCCCN1CCCCC1` was tested, and the Potency was 24.1 µM (active).
With `Nc1ncnc2c1nc(Br)n2C1OC(CO)C(O)C1O` (stereo not given) the “activity change, negative = inhibition” value was -4.56% (inactive).
For `CO[C@@H]1[C@@H]2OP(=O)(O)OC[C@H]2O[C@H]1n1c(Sc2ccc(Cl)cc2)nc2c(N)ncnc21`, the “activity change, negative = inhibition” value was -11.6% (inactive).
In the case of `CSc1nc(N)c2ncn([C@@H]3O[C@H](COP(=O)(O)OP(=O)(O)OP(=O)(O)O)C(O)[C@H]3O)c2n1` (stereo not given in full), the Potency was 21.5 µM (active).
